High-throughput results (PubChem)
Only some compounds are listed: those with a hit (about 1.4% of all), similar ones and a draw of the others.
Mtb MenB inh = blocks the Mycobacterium tuberculosis MenB enzyme; inhibition, % (no concentration beside the values); MenB enzyme assay, absorbance read-out; 0.43% of 100,000 active; P9WNP5; AID 540299; in the data active means inhibition above about 21%, passing the limit was not always enough
Target sequence (P9WNP5 whole entry, looked up): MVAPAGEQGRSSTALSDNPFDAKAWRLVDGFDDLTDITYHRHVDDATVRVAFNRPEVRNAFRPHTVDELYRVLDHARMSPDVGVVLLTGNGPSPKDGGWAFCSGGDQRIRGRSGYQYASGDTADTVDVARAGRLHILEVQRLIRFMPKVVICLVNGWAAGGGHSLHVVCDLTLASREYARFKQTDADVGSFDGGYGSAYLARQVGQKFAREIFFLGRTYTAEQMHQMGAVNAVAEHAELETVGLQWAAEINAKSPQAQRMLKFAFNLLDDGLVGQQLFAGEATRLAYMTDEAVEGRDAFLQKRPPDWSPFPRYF
Polio RdRp inh = inhibitors of poliovirus RNA polymerase binding and polymerization; % elongation, % (compound at 16.7 µg/mL); poliovirus polymerase elongation, fluorescence polarization; active compounds read low; AID 588519; 0.66% of 150,000 active; in the data active means % elongation below about 90%
MbtI inh = MbtI salicylate synthase inhibition; P9WFX0; purified MbtI enzyme, fluorescence intensity read-out; inhibition, % (concentration not given with the values); 0.89% of 100,000 active; in the data active means inhibition mostly above about 56%, no sharp cut-off; inactive means mostly below about 77%
* = called active by the depositor; ! = a repeat was not active.

Results for CC(Sc1cccc[n+]1[O-])C(=O)NCC1CCCCC1 (configuration not stated) ?
Mtb MenB inh: 5; Polio RdRp inh: 100; MbtI inh: 81*

How did Cc1nn(Cc2ccc(C(=O)Sc3ccc(C(F)(F)F)cn3)o2)c(C)c1Br do in these assays?
Mtb MenB inh: 9; Polio RdRp inh: 104; MbtI inh: 86*

How did CCOC(=O)CCCn1nc(C)c2c(C)n(-c3ccc(C)cc3)nc2c1=O do in these assays?
Mtb MenB inh: 4; Polio RdRp inh: 101; MbtI inh: -4

What do the screens show for `O=C1Nc2ccccc2S/C1=C\c1ccccc1`?
Mtb MenB inh: -48; Polio RdRp inh: 101; MbtI inh: -23

Results for CSc1cccc(NC(=S)Nc2cccc(SC)c2)c1 ?
Mtb MenB inh: -6; Polio RdRp inh: 98; MbtI inh: 1

Results for Cc1occc(=O)c1OC(=O)c1cccs1 ?
Mtb MenB inh: -4; Polio RdRp inh: 101; MbtI inh: -3

Results for Cc1cc(C)nc(SCC(N)=O)n1 ?
Mtb MenB inh: 46*; Polio RdRp inh: 101; MbtI inh: -11

What do the screens show for `CSc1scc2c1C(=O)CC(C)(C)C2`?
Mtb MenB inh: -13; Polio RdRp inh: 103; MbtI inh: -1

How did CC(C)(C)c1cc(C(F)(F)F)nc(SCCNC(=O)c2cnn3cccnc23)n1 do in these assays?
Mtb MenB inh: 34*; Polio RdRp inh: 101; MbtI inh: -15

Results for COC(=O)c1ccc2nc(NC(=O)CN3C(=O)CCC3=O)sc2c1 ?
Mtb MenB inh: -5; Polio RdRp inh: 75*

How did COc1ccc(N2CCN(C(=O)CN3CCN(S(=O)(=O)c4ccc(C(C)(C)C)cc4)CC3)CC2)cc1 do in these assays?
Mtb MenB inh: -33; Polio RdRp inh: 104; MbtI inh: -8

What do the screens show for `CCOC(=O)C(Sc1nnc(C(CC)N(C)C)n1Cc1ccccc1)c1ccccc1` (configuration not stated)?
Mtb MenB inh: 4; Polio RdRp inh: 105; MbtI inh: 8

What do the screens show for `Cn1nc(-c2ccc(OCC(=O)Nc3ccc(Cl)cc3)cc2)c2ccccc2c1=O`?
Polio RdRp inh: 103

Results for O=C(c1ccc2c(c1)N(Cc1ccc(Cl)cc1)C(=O)c1ccccc1S2=O)N1CCOCC1 (configuration not stated) ?
Polio RdRp inh: 73*

What do the screens show for `COc1ccc(CCNC(=S)N2CCCC2)cc1OC`?
Mtb MenB inh: -24; Polio RdRp inh: 100; MbtI inh: -16

What do the screens show for `O=C(COc1ccc(Oc2ccccc2)cc1)NCc1cn2ccsc2n1`?
Mtb MenB inh: -19; Polio RdRp inh: 107; MbtI inh: 16

How did O=C(NO)c1ccccc1 do in these assays?
Polio RdRp inh: 103; MbtI inh: -10

Results for CCOC(=O)c1cccc(NC(=O)N2CCC(CN3CCCCC3)CC2)c1 ?
Mtb MenB inh: 6; Polio RdRp inh: 102; MbtI inh: -3

How did O=C(C1CCCN1S(=O)(=O)c1cccc2nsnc12)N1CCN(Cc2ccc3c(c2)OCO3)CC1 (configuration not stated) do in these assays?
Mtb MenB inh: -19; Polio RdRp inh: 98; MbtI inh: 2

How did CSc1ccccc1NC(=O)CN1c2ccccc2CC1C (configuration not stated) do in these assays?
Mtb MenB inh: -13; Polio RdRp inh: 97; MbtI inh: -34

How did COc1cc(NC(=O)CCCSc2nc(-c3ccco3)cc(C(F)(F)F)n2)cc(OC)c1OC do in these assays?
Polio RdRp inh: 102

Results for O=C1c2ccccc2C(=O)N1CN1c2cccc3cccc(c23)S1(=O)=O ?
Mtb MenB inh: -4; Polio RdRp inh: 102; MbtI inh: 1

Results for CCNc1nc(NN)nc(NCC)n1 ?
Mtb MenB inh: -7; Polio RdRp inh: 104; MbtI inh: -5

Results for Cn1cnnc1S/C=C/C(=O)c1ccc(Cl)cc1 ?
Mtb MenB inh: -10; Polio RdRp inh: 102; MbtI inh: 85*

What do the screens show for `CCN(CC)C(=O)C(Sc1nnc(C2CC2)n1C1CC1)c1ccccc1` (configuration not stated)?
Mtb MenB inh: -4; Polio RdRp inh: 98; MbtI inh: 0

Results for CC(C)(C)C(=O)Nc1ccc2c(c1)OCO2 ?
Polio RdRp inh: 102; MbtI inh: -4

What do the screens show for `O=c1[nH]snc1N1CCCCC1`?
Mtb MenB inh: 13; Polio RdRp inh: 64*; MbtI inh: 43

How did Cc1cccc(C)c1OCc1nc2c3cnn(-c4cccc(F)c4)c3ncn2n1 do in these assays?
Polio RdRp inh: 123

Results for c1ccc(CC2CCCNC2)cc1 (configuration not stated) ?
Mtb MenB inh: 21; Polio RdRp inh: 100; MbtI inh: 3

Results for O=C(CSc1ncnc2ccccc12)N1CCOCC1 ?
Mtb MenB inh: -17; Polio RdRp inh: 97; MbtI inh: 0

What do the screens show for `CCC(=O)Nc1nc2c(s1)CSc1ccccc1-2`?
Mtb MenB inh: -11; Polio RdRp inh: 100; MbtI inh: 96*

What do the screens show for `O=c1[nH]nc(SCc2cn3ccccc3n2)c(=O)[nH]1`?
Mtb MenB inh: -11; Polio RdRp inh: 32*; MbtI inh: 54

What do the screens show for `CCOC(=O)C1CCN(C(=O)c2cc(-c3ccc(C)cc3)nc3ccccc23)CC1`?
Polio RdRp inh: 101; MbtI inh: -1

How did Nc1nc(SCC(=O)c2ccc(S(=O)(=O)N3CCCCC3)cc2)nc(-c2ccco2)n1 do in these assays?
Mtb MenB inh: 0; Polio RdRp inh: 99; MbtI inh: -4

What do the screens show for `COc1cccc(NC(=O)C2CC(=O)n3cnnc3S2)c1` (configuration not stated)?
MbtI inh: 96*

What do the screens show for `CCN1CCCC1CNCc1cccc(OC)c1OC` (configuration not stated)?
Mtb MenB inh: 38*; Polio RdRp inh: 103; MbtI inh: 1

Results for O=C1C=CC(=O)c2c(O)cccc21 ?
Mtb MenB inh: 7; Polio RdRp inh: 87*!; MbtI inh: -21

How did CCOC(=O)c1sc2ncn(CC(=O)OC)c(=O)c2c1C do in these assays?
Mtb MenB inh: -19; Polio RdRp inh: 106

How did Cc1ccc(N(C(=O)c2cccc(C)c2)S(=O)(=O)c2ccc(Cl)cc2)cc1 do in these assays?
Polio RdRp inh: 103

Results for COc1ccc(Cl)cc1N(C)C(=O)Cn1ncc2c1-c1ccccc1OC2 ?
Mtb MenB inh: -10; Polio RdRp inh: 99; MbtI inh: -2

How did N#Cc1c(N2CCCC2)nc(N)c2c(N)nc(N3CCCC3)cc12 do in these assays?
Mtb MenB inh: 3; Polio RdRp inh: 74*; MbtI inh: -41

How did N#Cc1nncn1-c1ncnc2scc(-c3ccc(Cl)cc3)c12 do in these assays?
Mtb MenB inh: -23; Polio RdRp inh: 106; MbtI inh: -4

How did CN(Cc1nc2ccccc2c(=O)[nH]1)C(=O)COc1ccc2c(c1)CCC2 do in these assays?
Mtb MenB inh: -35; Polio RdRp inh: 55*; MbtI inh: -12

What do the screens show for `COc1ccc(S(=O)(=O)c2cn(Cc3ccccc3)c3ccc(OC)cc3c2=O)cc1`?
Polio RdRp inh: 102

How did CCOC(=O)c1s/c(=N\C(=S)NC(=O)CN2C(=O)CCC2=O)n(C)c1C do in these assays?
Mtb MenB inh: -30; Polio RdRp inh: 99; MbtI inh: 12
